This note sets out measurements from paper PMC8384837, “Expanding the binding specificity for RNA recognition by a PUF domain”.

What all share (experiment): yeast three-hybrid, YBZ-1, SC-Leu-His + 0.5 mM 3-AT, 4 days
Common to all, as to settings: tags: N-Gal4 AD-HA kept; label: inside an RPR1-promoter hybrid RNA with tandem MS2 sites; ssRNA

One test has as its target PUM1 PUF domain R5-RFF (Homo sapiens, UniProt Q14671 828-1176, C1007R;R1008F;Q1011F). The essentials: (§1)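 Matching RNA elements and Pumilio-1 PUF domain libraries, randomized at the three base-contacting residues of every repeat, were co-expressed from a centromeric plasmid in strain YBZ-1 (LexA–MS2 coat fusion, HIS3 reporter). The repeat regions were PCR-amplified and Illumina-sequenced from cells grown four days on SC-Leu (input) or SC-Leu-His + 0.5 mM 3-AT (selection). The interaction score is the log change in variant frequency from input to selection. It is computed in log2, with a pseudocount of 1 for absent variants.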

For another test, the target named is PUM1 PUF domain R4-WGK (Homo sapiens, UniProt Q14671 828-1176, N971W;H972G;Q975K). The essentials:
as §1

The target of another test is PUM1 PUF domain R2-LWG (Homo sapiens, UniProt Q14671 828-1176, N899L;Y900W;Q903G). In outline:
as §1

Another test has as its target PUM1 PUF domain R3-VYG (Homo sapiens, UniProt Q14671 828-1176, C935V;R936Y;Q939G). In outline:
as §1

Another test has as its target PUM1 PUF domain R5-RRQ (Homo sapiens, UniProt Q14671 828-1176, C1007R). In outline: as §1
In the next test the target is T1, PUM1 PUF domain R6-TWR (Homo sapiens, UniProt Q14671 828-1176, N1043T;Y1044W;Q1047R).
T1 sequence: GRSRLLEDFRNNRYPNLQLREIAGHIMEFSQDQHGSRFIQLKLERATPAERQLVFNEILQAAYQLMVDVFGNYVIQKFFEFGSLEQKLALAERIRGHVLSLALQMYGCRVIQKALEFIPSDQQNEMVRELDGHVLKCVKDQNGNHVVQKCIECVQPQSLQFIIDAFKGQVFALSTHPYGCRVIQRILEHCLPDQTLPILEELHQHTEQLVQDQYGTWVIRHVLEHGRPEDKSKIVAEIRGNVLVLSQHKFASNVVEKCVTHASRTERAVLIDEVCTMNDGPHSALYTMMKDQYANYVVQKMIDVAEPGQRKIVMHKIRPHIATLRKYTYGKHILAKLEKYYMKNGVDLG
The essentials:
as §1

A further test addresses PUM1 PUF domain R3-MRR (Homo sapiens, UniProt Q14671 828-1176, C935M;Q939R). The essentials: as §1
For another test, the target named is T2, PUM1 PUF domain R6-RFG (Homo sapiens, UniProt Q14671 828-1176, N1043R;Y1044F;Q1047G).
T2 sequence: T1 sequence with T216R, W217F, R220G
The essentials: as §1

A further test has as its target T3, PUM1 PUF domain R6-YHR (Homo sapiens, UniProt Q14671 828-1176, N1043Y;Y1044H;Q1047R).
T3 sequence: T1 sequence with T216Y, W217H
The essentials: as §1

The target in another test is PUM1 PUF domain R4-SRA (Homo sapiens, UniProt Q14671 828-1176, N971S;H972R;Q975A). The essentials: as §1
Another test addresses T4, PUM1 PUF domain R6-KWA (Homo sapiens, UniProt Q14671 828-1176, N1043K;Y1044W;Q1047A).
T4 sequence: T1 sequence with T216K, R220A
In outline: as §1

In another test the target is T5, PUM1 PUF domain R6-SHK (Homo sapiens, UniProt Q14671 828-1176, N1043S;Y1044H;Q1047K).
T5 sequence: T1 sequence with T216S, W217H, R220K
In outline:
as §1

In the next test the target is T6, PUM1 PUF domain R6-LHS (Homo sapiens, UniProt Q14671 828-1176, N1043L;Y1044H;Q1047S).
T6 sequence: T1 sequence with T216L, W217H, R220S
In outline:
as §1

The target in the next test is PUM1 PUF domain R8-RHC (Homo sapiens, UniProt Q14671 828-1176, N1122R;Y1123H;Q1126C). In outline:
as §1

The target of another test is PUM1 PUF domain R5-LSR (Homo sapiens, UniProt Q14671 828-1176, C1007L;R1008S;Q1011R). The essentials:
as §1

A further test addresses PUM1 PUF domain R5-QLV (Homo sapiens, UniProt Q14671 828-1176, C1007Q;R1008L;Q1011V). In outline: as §1
In a further test the target is PUM1 PUF domain R7-RFW (Homo sapiens, UniProt Q14671 828-1176, S1079R;N1080F;E1083W). The essentials: as §1
A further test deals with PUM1 PUF domain R8-KRI (Homo sapiens, UniProt Q14671 828-1176, N1122K;Y1123R;Q1126I). The essentials:
as §1

In the next test the target is PUM1 PUF domain R7-RGR (Homo sapiens, UniProt Q14671 828-1176, S1079R;N1080G;E1083R). In outline: as §1
In a further test the target is PUM1 PUF domain R2-DWI (Homo sapiens, UniProt Q14671 828-1176, N899D;Y900W;Q903I). The essentials:
as §1

Residue numbers refer to the chain shown, from its start.

Regarding “GGCUAGAACUAGUGGAUCCCCCGGCGCCCGGCGGCUCGAGCCCGGGUAAGUGUAAAUAGUCUGCAUGCCGCCGGGCGCCAUGCCUGCAGGUCGACUCUAGAAAACAUG”, the binding signal was 1.95 log2 enrichment (interaction score) with PUM1 PUF domain R5-RFF; 1.16 log2 enrichment (interaction score) with PUM1 PUF domain R4-WGK; 1.91 log2 enrichment (interaction score) in the test with PUM1 PUF domain R2-LWG; 3.51 log2 enrichment (interaction score) in the test with PUM1 PUF domain R3-VYG; 3.35 log2 enrichment (interaction score) with PUM1 PUF domain R5-RRQ; 7.84 log2 enrichment (interaction score) in the test with PUM1 PUF domain R6-TWR. Also, the binding signal with PUM1 PUF domain R3-MRR was 0.71 log2 enrichment (interaction score); with PUM1 PUF domain R6-RFG, 3.56 log2 enrichment (interaction score); with PUM1 PUF domain R6-YHR, 4.05 log2 enrichment (interaction score); with PUM1 PUF domain R4-SRA, 4.71 log2 enrichment (interaction score); in the test with PUM1 PUF domain R6-KWA, 2 log2 enrichment (interaction score); in the test with PUM1 PUF domain R6-SHK, 3.34 log2 enrichment (interaction score). For the same sequence, the binding signal with PUM1 PUF domain R6-LHS was 2.24 log2 enrichment (interaction score); with PUM1 PUF domain R8-RHC, 3.41 log2 enrichment (interaction score); with PUM1 PUF domain R5-LSR, 0.51 log2 enrichment (interaction score).

As to “GGCUAGAACUAGUGGAUCCCCCGGCGCCCGGCGGCUCGAGCCCGGGUAAGUGUGAAUAGUCUGCAUGCCGCCGGGCGCCAUGCCUGCAGGUCGACUCUAGAAAACAUG”, the binding signal with PUM1 PUF domain R5-QLV was 2.52 log2 enrichment (interaction score); in the test with PUM1 PUF domain R5-RRQ, 1.79 log2 enrichment (interaction score).

As for “GGCUAGAACUAGUGGAUCCCCCGGCGCCCGGCGGCUCGAGCCCGGGUAAGUAUAAAUAGUCUGCAUGCCGCCGGGCGCCAUGCCUGCAGGUCGACUCUAGAAAACAUG”, in the test with PUM1 PUF domain R7-RFW, the binding signal was 2.69 log2 enrichment (interaction score).

Regarding “GGCUAGAACUAGUGGAUCCCCCGGCGCCCGGCGGCUCGAGCCCGGGUAAGUGUAAUUAGUCUGCAUGCCGCCGGGCGCCAUGCCUGCAGGUCGACUCUAGAAAACAUG”, the binding signal in the test with PUM1 PUF domain R3-VYG is 2.46 log2 enrichment (interaction score); with PUM1 PUF domain R3-MRR it was 3.08 log2 enrichment (interaction score).

Turning to “GGCUAGAACUAGUGGAUCCCCCGGCGCCCGGCGGCUCGAGCCCGGGUAAGUGUAACUAGUCUGCAUGCCGCCGGGCGCCAUGCCUGCAGGUCGACUCUAGAAAACAUG”, the binding signal with PUM1 PUF domain R3-MRR is 0.49 log2 enrichment (interaction score).

For the sequence “GGCUAGAACUAGUGGAUCCCCCGGCGCCCGGCGGCUCGAGCCCGGGUAAGCGUAAAUAGUCUGCAUGCCGCCGGGCGCCAUGCCUGCAGGUCGACUCUAGAAAACAUG”, the binding signal with PUM1 PUF domain R8-KRI was 2.91 log2 enrichment (interaction score); with PUM1 PUF domain R8-RHC it was 4.55 log2 enrichment (interaction score).

Turning to “GGCUAGAACUAGUGGAUCCCCCGGCGCCCGGCGGCUCGAGCCCGGGUAAGUUUAAAUAGUCUGCAUGCCGCCGGGCGCCAUGCCUGCAGGUCGACUCUAGAAAACAUG”, in the test with PUM1 PUF domain R7-RGR, the binding signal was 6.1 log2 enrichment (interaction score).

“GGCUAGAACUAGUGGAUCCCCCGGCGCCCGGCGGCUCGAGCCCGGGUAAGUGUAAGUAGUCUGCAUGCCGCCGGGCGCCAUGCCUGCAGGUCGACUCUAGAAAACAUG”: the binding signal with PUM1 PUF domain R3-VYG was 1.12 log2 enrichment (interaction score); with PUM1 PUF domain R3-MRR, 4.82 log2 enrichment (interaction score).

For the sequence “GGCUAGAACUAGUGGAUCCCCCGGCGCCCGGCGGCUCGAGCCCGGGUAAGUGUAUAUAGUCUGCAUGCCGCCGGGCGCCAUGCCUGCAGGUCGACUCUAGAAAACAUG”, the binding signal with PUM1 PUF domain R4-WGK was 3.03 log2 enrichment (interaction score); with PUM1 PUF domain R4-SRA it was 1.92 log2 enrichment (interaction score).

In the case of “GGCUAGAACUAGUGGAUCCCCCGGCGCCCGGCGGCUCGAGCCCGGGUAAGUGUACAUAGUCUGCAUGCCGCCGGGCGCCAUGCCUGCAGGUCGACUCUAGAAAACAUG”, the results for the binding signal in the test with PUM1 PUF domain R4-WGK and with PUM1 PUF domain R4-SRA were 3.57 log2 enrichment (interaction score) and 1.76 log2 enrichment (interaction score), respectively.

For the sequence “GGCUAGAACUAGUGGAUCCCCCGGCGCCCGGCGGCUCGAGCCCGGGUAAGUGUCAAUAGUCUGCAUGCCGCCGGGCGCCAUGCCUGCAGGUCGACUCUAGAAAACAUG”, the binding signal is 2.99 log2 enrichment (interaction score) in the test with PUM1 PUF domain R5-RFF, 4.75 log2 enrichment (interaction score) in the test with PUM1 PUF domain R5-RRQ and 2.6 log2 enrichment (interaction score) in the test with PUM1 PUF domain R5-LSR.

Take “GGCUAGAACUAGUGGAUCCCCCGGCGCCCGGCGGCUCGAGCCCGGGUAAGUGUAAAAAGUCUGCAUGCCGCCGGGCGCCAUGCCUGCAGGUCGACUCUAGAAAACAUG”: the binding signal in the test with PUM1 PUF domain R2-LWG is 8 log2 enrichment (interaction score); with PUM1 PUF domain R2-DWI it was 6.3 log2 enrichment (interaction score).

Take “GGCUAGAACUAGUGGAUCCCCCGGCGCCCGGCGGCUCGAGCCCGGGUAAGUCUAAAUAGUCUGCAUGCCGCCGGGCGCCAUGCCUGCAGGUCGACUCUAGAAAACAUG”: the binding signal is 5.36 log2 enrichment (interaction score) with PUM1 PUF domain R7-RFW and 5.01 log2 enrichment (interaction score) with PUM1 PUF domain R7-RGR.

As to “GGCUAGAACUAGUGGAUCCCCCGGCGCCCGGCGGCUCGAGCCCGGGUAAGUGAAAAUAGUCUGCAUGCCGCCGGGCGCCAUGCCUGCAGGUCGACUCUAGAAAACAUG”, in the test with PUM1 PUF domain R6-KWA, the binding signal is 2.73 log2 enrichment (interaction score).

With “GGCUAGAACUAGUGGAUCCCCCGGCGCCCGGCGGCUCGAGCCCGGGUAAGUGCAAAUAGUCUGCAUGCCGCCGGGCGCCAUGCCUGCAGGUCGACUCUAGAAAACAUG”, the binding signal with PUM1 PUF domain R6-TWR is 5.67 log2 enrichment (interaction score); in the test with PUM1 PUF domain R6-KWA, 4.16 log2 enrichment (interaction score).

As to “GGCUAGAACUAGUGGAUCCCCCGGCGCCCGGCGGCUCGAGCCCGGGUAAGUGUAAAGAGUCUGCAUGCCGCCGGGCGCCAUGCCUGCAGGUCGACUCUAGAAAACAUG”, the binding signal with PUM1 PUF domain R2-LWG was 3.16 log2 enrichment (interaction score).
